From PubChem BioAssay

Assay: compound effects on hepatocellular carcinoma cell viability – HepG2, calcein-AM fluorescence, 48 h, basal, profiling panel (AID 1164); also: test concentration not given here
Settings: higher = more signal
`O=C1N(Cc2ccccc2)c2ccccc2C[C@@]12COC(c1ccc(OCCCO)cc1)=N2` gave a z-score of -0.409. `COc1ccc([Si](C)(C)[C@H]2[C@H](CC(=O)N3Cc4ccccc4C[C@H]3CO)O[C@@]3(C(=O)N(c4ccccc4)c4ccccc43)[C@@H]2C)cc1` showed a z-score of -0.755. For `C=C(COC)/C(=C/C[C@@H](OC(C)=O)c1ccccc1OCCO)c1cnc2ccccc2c1`, the z-score was -0.268. `O=C(NCc1ccccc1)[C@@H]1c2ccccc2C(=O)N(Cc2cc(C(F)(F)F)cc(C(F)(F)F)c2)[C@H]1c1ccc(CO)cc1` showed a z-score of -0.139. `COCCOC(=O)N1C(=O)[C@@]2(c3cc(C#CCNC(N)=O)ccc31)[C@H](C(=O)Nc1nc3ccccc3s1)[C@H]1C(=O)O[C@H](c3ccccc3)[C@H](c3ccccc3)N1[C@@H]2c1ccccc1OCCO` gave a z-score of -0.0995. With `CC=CC(O)C1C=CC2C(=O)NC(=O)C2N1Nc1ccc(Cl)cc1Cl` (stereo not given) the z-score was -1.14. `CCCCN1CC=CC23O[C@@H]4/C=C\CCCOC(=O)C4[C@H]2C(=O)N(C(CO)C(C)C)[C@@H]3C1=O` (stereo not given in full) gave a z-score of -0.0249. Work on `COc1ccc([Si](C)(C)[C@H]2[C@H](CC(=O)N3Cc4ccccc4C[C@H]3CO)O[C@@]3(C(=O)N(C)c4c(Br)cc(C)cc43)[C@@H]2C)cc1` yielded a z-score of -4.66. Compound `CC(C)(C)N1CC=CC23O[C@@H]4/C=C\CCCOC(=O)C4[C@H]2C(=O)N(CCCCCO)[C@@H]3C1=O` (stereo not given in full) has a z-score of -0.927. `C=C(CCCC)/C(=C/C[C@H](OC(=O)c1ccncc1)c1ccccc1OCCO)c1cc(C(=O)OC)ccc1OC` showed a z-score of -0.629. Compound `COc1ccc(C(=O)Nc2ccc(CN3C(=O)[C@@]4(O[C@@H](CCn5cc(CCO)nn5)[C@H]([Si](C)(C)c5ccc(OC)cc5)[C@H]4C)c4ccccc43)cc2)cc1` has a z-score of -3.14. With `C#CCN1[C@@H](Cc2ccccc2)C(=O)O[C@H](Cc2ccccc2)[C@@H]1/C=C/C1CC1` the z-score was 0.196. For `O=C1C=C(c2ccccc2)C(=O)C2=C1CC([C@H]1Oc3ccccc3S(=O)(=O)N3CCC[C@@H]13)=CC2`, the z-score was -1.05. `COC(=O)[C@@]1(Cc2ccccc2)[C@H]2c3cc(C(=O)N4CCCC4)n(Cc4ccc(OC)c(OC)c4)c3C[C@H]2CN1C(=O)c1ccccc1` showed a z-score of -0.257. Work on `O=C1c2ccccc2[C@@]2(Cc3ccccc3N(Cc3ccccc3)C2=O)[C@H](c2ccc(CO)cc2)N1Cc1ccccc1Cl` yielded a z-score of -0.826. Compound `C=C(CCCC)C(=O)CC[C@@H](OC(=O)c1ccccc1-c1ccccc1C(=O)O)c1ccccc1OCCO` has a z-score of -0.29. `COC(=O)C1(Cc2ccccc2)C=C2C(=C(C)C(=O)C2C)CN1` (stereo not given) showed a z-score of 0.159. `CC[C@@H]1C=C(C(=O)O)[C@H](c2ccc(OC)cc2)N1S(=O)(=O)c1ccc(C)cc1` showed a z-score of -0.183. With `COc1ccc([Si](C)(C)[C@@H]2[C@@H](CC(=O)N(CCO)Cc3ccccc3)O[C@]3(C(=O)N(Cc4ccc(I)cc4)c4ccccc43)[C@H]2C)cc1` the z-score was -1.59. For `COc1ccc([Si](C)(C)[C@@H]2[C@@H](CC(=O)N3CCC[C@H]3CO)O[C@]3(C(=O)N(Cc4cccc(N5CCCCC5=O)c4)c4ccccc43)[C@H]2C)cc1`, the z-score was -1.35. With `CCOC(=O)C[C@H]1[C@H](OC(=O)Cc2ccc3c(c2)OCO3)[C@@H](NC(=O)c2ccc3ccccc3n2)c2cc(OCCCO)ccc2N1C(=O)Cc1ccc(OC)cc1` the z-score was 1.03. `O=C1[C@H]2C=C(I)[C@H](C[C@@H]2OCCCCCCO)[C@@]12CO2` gave a z-score of -0.394. With `C=C(CCCC)/C(=C/C[C@H](OC(C)=O)c1cccc(OCCO)c1)c1cnc2ccccc2c1` the z-score was 0.301. `O=C(NC1CC1)[C@@H]1c2ccccc2C(=O)N(CC23CC4CC(CC(C4)C2)C3)[C@H]1c1ccc(CO)cc1` gave a z-score of 0.232. In the case of `C=CC[C@@]12N=C(c3ccc(OCCCO)cc3)O[C@@H]1c1ccccc1N(CCC)C2=O`, the z-score is reported as -1.16. `C=CCOC(=O)[C@@H]1[C@H]2C(=O)O[C@H](c3ccccc3)[C@H](c3ccccc3)N2[C@H](c2ccc(OCCOC(=O)[C@H]3C[C@H]4C(=O)NCC(=O)N4[C@H]3c3cccc(OCCO)c3)cc2)[C@@]12C(=O)Nc1ccc(I)cc12` showed a z-score of 0.946. Work on `COC(=O)C(CC#Cc1ccc2c(c1)[C@]1(C(=O)N2)[C@H](C(=O)N2CCc3cc(OC)c(OC)cc3C2)[C@H]2C(=O)O[C@H](c3ccccc3)[C@H](c3ccccc3)N2[C@@H]1c1ccccc1OCCO)C(=O)OC` yielded a z-score of 0.43. With `C=CCOC(=O)[C@@H]1[C@H]2C(=O)O[C@H](c3ccccc3)[C@H](c3ccccc3)N2[C@H](c2ccc(OCCOC(=O)[C@H]3C[C@H]4C(=O)N[C@@H](CCCCN(C)C)C(=O)N4[C@H]3c3ccc(O)cc3)cc2)[C@@]12C(=O)Nc1ccc(I)cc12` the z-score was 0.278. With `COc1ccc([Si](C)(C)[C@@H]2[C@@H](CC(=O)N3CCC[C@H]3CO)O[C@]3(C(=O)N(Cc4ccc(N5CCOC5=O)cc4)c4ccccc43)[C@H]2C)cc1` the z-score was -2.21. For `CC1CC/C=C\[C@H]2OC34C=CCN(c5ccc6ccccc6c5)C(=O)[C@H]3N(C(C)CO)C(=O)[C@@H]4C2C(=O)O1` (stereo not given in full), the z-score was 1.05. For `CCCCCCc1nc(-c2ccc(-c3ccc(Cl)c(Cl)c3)o2)cc2c1[Si](C(C)C)(C(C)C)OC2`, the z-score was -0.0442. Work on `CCOC(=O)C1=CC[C@@H](c2ccccc2)N(S(=O)(=O)c2ccc(C)cc2)[C@H]1c1ccccc1I` yielded a z-score of -0.47. `COC(=O)[C@]1(Cc2ccccc2)N=C(c2ccc(OCCCO)cc2)O[C@@H]1c1ccccc1CN=[N+]=[N-]` showed a z-score of -5.37. `CC(C)=CCCC=C(C)C(O)C1C=CC2C(=O)N(c3ccccc3)C(=O)C2N1Nc1ccc(C#N)cc1` (stereo not given) showed a z-score of 1.47. `CCOC(=O)C[C@H]1[C@H](OC(=O)c2ccccc2-c2ccccc2)[C@@H](NC(=O)C2CCCCC2)c2cc(OCCCO)ccc2N1C(=O)c1ccc2ccccc2n1` gave a z-score of 0.581.
